We go through 40 molecules from PubChem BioAssay (Tox21).

Records with an inconclusive call do not appear. Calls of active or inactive are those of the source. Calls come from the whole dose curve; as a rule, active = well fitted cell-killing curve with a large enough effect in the repeat runs; inconclusive = weak or mixed curves, or effect the other way; inactive = no such curve, though single readings can be large or run the other way.
% is set by controls: 0 for no effect and ±100 for the full control effect; potency is the fitted concentration of half-maximal effect.

This assay is described as follows: qHTS assay to identify small molecule agonists of the estrogen receptor alpha (ER-alpha) signaling pathway in the presence of an antagonist - cell viability counter screen (AID 1259386). Note: nearly all actives have a fitted effect of over 30% in size. The following applies: VM7Luc4E2 viability, CellTiter-Fluor fluorescence, 22 h; series mostly up to 92.4 µM; activity change, negative = cytotoxicity: at the top concentration. From the text:
National Center for Advancing Translational Sciences [NCATS]
NIH Chemical Genomics Center [NCGC]
U.S. Environmental Protection Agency [EPA]
National Institutes of Environmental Health Sciences [NIEHS]
National Toxicology Program [NTP]
U.S. Food and Drug Administration [FDA]
Estrogen receptor (ER), a member of nuclear hormone receptor plays an important role in development, metabolic homeostasis and reproduction. Two subtypes of ER, ER-alpha and ER-beta, have similar expression patterns with some uniqueness in both types. Endocrine disrupting chemicals (EDCs) and their interactions with steroid hormone receptors like ER causes disruption of normal endocrine function. Therefore, it is important to understand the effect of environmental chemicals in ER signaling pathway. For identifying ER agonists, VM7Luc4E2 cell line has been used in the current assay.
VM7Luc4E2 cell line (provided by Denison MS, University of California) endogenously expresses full-length ER-alpha and is stably transfected with a plasmid containing four estrogen responsive elements (ERE) upstream of a luciferase reporter gene. This current screening for measuring luciferase reporter gene activity using VM7Luc4E2 cells against Tox21 10K library collection is a confirmation study on agonist mode screening in presence of ER-antagonist (ICI-182,780) at 10.0nM final concentration. The cytotoxicity of the compounds was tested in parallel by measuring the cell viability using CellTiter-Fluor assay system (Promega, Madison, WI) in the same wells.
Tox21 Assay Protocol Summary:
VM7Luc4E2 cells were cultured in phenol red free assay medium containing 10% charcoal stripped FBS for 5 days prior to the assay. The cells were dispensed at 4,000 cells in 4uL of assay medium per well into white wall/solid-bottom 1536-well plates (Corning Life Sciences, Corning, NY) using a Multidrop Combi (Thermo Fisher Scientific Inc., Waltham, MA) dispenser. After the assay plates were incubated at 37C and 5% CO2 for 24hr, 1uL of 10.0nM (final concentration) ICI-182,780 or assay buffer was added using two separate tips of Flying Reagent Dispenser (FRD, Aurora Discovery, San Diego, CA). Then 23nL of compounds dissolved in DMSO at 15 concentrations and positive controls or DMSO only was transferred to the assay plates by a Pintool station (Wako, San Diego, CA). The assay plates were incubated at 37C and 5% CO2 for 22hr. After 21hr incubation at 37C, 1uL/well CellTiter-Fluor reagent (Promega Corporation, Madison, WI) was added to each well using FRD and after 1hr incubation at 37C and 5% CO2, the fluorescence signal was measured on ViewLux plate reader (PerkinElmer, Shelton, CT).
Regarding `CC1CN1` (stereo not given), the “activity change, negative = cytotoxicity” value was 2.13% (inactive).
Same read-out and setting: then `CN1[C@@H]2CC[C@H]1CC(O)C2` (stereo not given in full), with 0.699% (inactive); and `C[C@@H]1CC2=CC(=O)CC[C@@H]2[C@H]2CC[C@@]3(C)[C@@H](CC[C@]3(C)O)[C@@H]21`, with 0.979% [at 42.5 µM] (inactive); and `[Cl-].[Cl-].[Cl-].[Yb+3]`, with 4.41% (inactive).
The same measure, in the same setting: then `Cc1cnc2c(C(=O)O)c(Cl)ccc2c1`, with 0.745% (inactive); and `O=C(Cl)c1ccccc1F`, with -4.3% (inactive).
On the same count and under the same terms, then `O=S1OCC2C(CO1)C1(Cl)C(Cl)=C(Cl)C2(Cl)C1(Cl)Cl` (stereo not given), with -9.41% (inactive).
As to `CC(=O)[O][Pb]([c]1ccccc1)([c]1ccccc1)[c]1ccccc1`, the Potency was 19.3 µM (active).
Turning to `COc1c2c(cc3c1OCO3)CCN(C)C2`, the “activity change, negative = cytotoxicity” value is -2.09% [at 42.5 µM] (inactive).
Same read-out and setting: in the case of `[C-]1=CC=CC1.[Cl][Zr+2][Cl].c1cc[cH-]c1` it was 0.587% (inactive); in that of `CCOP(=O)(OCC)Oc1cc(C)nc(C(C)C)n1`, -0.454% (inactive); in that of `COc1ccc2c3c1O[C@H]1[C@H](O)CC[C@H]4[C@@H](C2)N(C)CC[C@@]341`, -5.12% (inactive).
Same read-out and setting: in the case of `Cc1ccc(C)c2ccccc12` it was 3.94% (inactive).
In the case of `CO/N=C(\C(=O)OC)c1ccccc1CO/N=C(\C)c1cccc(C(F)(F)F)c1`, the Potency was 30.6 µM (active).
As to `CCCCn1cc[n+](C)c1` (tested in a mixture with another compound), the “activity change, negative = cytotoxicity” value is 4.32% (inactive).
As for `Cc1cc(C2CC2)nc(Nc2ccccc2)n1`, the “activity change, negative = cytotoxicity” value is 5.94% (inactive).
On the same count and under the same terms, in the case of `CCCN` it was -0.969% (inactive).
Still for that read-out and setting: in the case of `O=C(CCCCl)c1ccc(F)cc1` it was 0.386% [at 42.5 µM] (inactive).
`CN(C)CCc1c[nH]c2ccccc12`: the “activity change, negative = cytotoxicity” value is -9.14% (inactive).
The same measure, in the same setting: then `CNC(=O)O/N=C(\C)C(C)S(C)(=O)=O` (stereo not given), with -2.69% [at 872 µM] (inactive); and `CCNc1nc(NC(C)C(C)C)nc(SC)n1` (stereo not given), with 0.483% (inactive).
On the same count and under the same terms, then `O=c1[nH]c2cc(Cl)ccc2n1C1CCNCC1`, with -5% [at 42.5 µM] (inactive).
In the case of `CC(=O)[O-].CC(=O)[O-].CC(=O)[O-].[Sb+3]`, the activity change, negative = cytotoxicity was -1.24% [at 3.27 µM] (inactive).
On the same count and under the same terms, then `COc1ccc2[nH]cc(CCN(C(C)C)C(C)C)c2c1`, with -10.2% (inactive).
In the case of `CCC[CH2][Sn]([CH2]CCC)([CH2]CCC)[O][Sn]([CH2]CCC)([CH2]CCC)[CH2]CCC`, the Potency is 0.475 µM (active).
Turning to `O=[N+]([O-])c1ccc(CCl)cc1`, the “activity change, negative = cytotoxicity” value is 3.09% (inactive).
The same measure, in the same setting: then `CC(Cl)CCl` (stereo not given), with -0.0904% (inactive); and `NC(=O)C(Cl)Cl`, with 4.78% (inactive).
Consider `O=[N+]([O-])[O-].[Tl+]`, for which the “activity change, negative = cytotoxicity” value is -0.795% (inactive).
The same measure, in the same setting: in the case of `OCC(Br)CBr` (stereo not given) it was 2.32% (inactive).
The same measure, in the same setting: then `CCCCN(CCCC)C(=S)[S-].CCCCN(CCCC)C(=S)[S-].[Ni+2]`, with 1.27% [at 42.5 µM] (inactive).
The same measure, in the same setting: then `CCOP(=O)(Sc1ccccc1)Sc1ccccc1`, with 0.409% (inactive).
As for `N#Cc1sc2c(=O)c3ccccc3c(=O)c=2sc1C#N`, the Potency was 7.7 µM (active).
For the molecule `Clc1ccc(C2(Cn3cncn3)OCCO2)c(Cl)c1`, the “activity change, negative = cytotoxicity” value is 0.0382% (inactive).
Still for that read-out and setting: in the case of `CCCCCCC[CH2][Sn]([Cl])([Cl])[CH2]CCCCCCC` it was 3.38% (inactive); in that of `Brc1ccc(Oc2ccc(Br)cc2Br)c(Br)c1`, 0.66% (inactive); in that of `C=CCOC(=O)c1ccccc1N`, -9.53% (inactive).
Consider `CCC(C)Br` (stereo not given), for which the “activity change, negative = cytotoxicity” value was -7.95% (inactive).
The same measure, in the same setting: then `[O-][Cl+3]([O-])([O-])O`, with -0.181% (inactive).
The same measure, in the same setting: in the case of `ClC1(Cl)C2(Cl)C3(Cl)C4(Cl)C(Cl)(Cl)C5(Cl)C3(Cl)C1(Cl)C5(Cl)C24Cl` (stereo not given) it was 8.04% (inactive).
